About 83,000 compounds went through this panel and 20% of them were active in at least one assay; those are over-represented in the sample as a whole.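 Testing used 96-well plates and a 48-hour single-concentration exposure. Example: -40 means 40% of the starting cells died.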 A number with no mark means an inactive call. Calls of active or inactive are those of the source. How the source made its calls: active means growth percent below 10; inactive means the rest.

Results on nine compounds are retold here after PubChem BioAssay (NCI).

Test systems include HCT-15 colon; SNB-19 CNS; U251 CNS; PC-3 prostate; SK-MEL-5 melanoma; UACC-62 melanoma; LOX IMVI melanoma; SK-MEL-28 melanoma; SK-MEL-2 melanoma; EKVX NSCLC; SN12C renal; UO-31 renal; TK-10 renal; ACHN renal; CAKI-1 renal; CCRF-CEM leukemia; MOLT-4 leukemia; A498 renal.
Common to all, as to assay: NCI-60 one-dose screen, 48 h (100 = growth as untreated, 0 = no growth, -100 = all killed)
Common to all, as to details: 10 µM unless noted

With `COc1ccc(-c2nc(/C=C3/C(=O)Nc4ccc(F)cc43)c3ccccn23)cc1`, the growth in the experiment on HCT-15 colon is 107%; with SNB-19 CNS it was 101%; in the experiment with U251 CNS, 88.3%; in the experiment with PC-3 prostate, 108%; with SK-MEL-5 melanoma, 102%; in the experiment with UACC-62 melanoma it was 106%. Also, the growth with LOX IMVI melanoma was 92.7%; in the experiment on SK-MEL-28 melanoma, 105%; in the experiment with SK-MEL-2 melanoma, 112%; with EKVX NSCLC, 123%; with SN12C renal it was 106%; in the experiment on UO-31 renal it was 97%. The growth in the experiment with TK-10 renal is 116%; in the experiment with ACHN renal it was 96.5%; in the experiment with CAKI-1 renal, 98.2%; in the experiment with CCRF-CEM leukemia it was 93.9%; in the experiment on MOLT-4 leukemia, 91.8%.

As to `CCN1C(=O)N(CC)C2C1NN=c1s/c(=C\c3cccnc3)c(=O)n12` (centres undefined), the growth in the experiment with HCT-15 colon was 18.9%; in the experiment with SNB-19 CNS, 29.2%; in the experiment on U251 CNS, 19.1%; in the experiment on PC-3 prostate, 21.3%; in the experiment on UACC-62 melanoma, 30.7%; in the experiment with LOX IMVI melanoma it was 46%. The growth with SK-MEL-28 melanoma was 51.8%; in the experiment with SK-MEL-2 melanoma it was 51.5%; in the experiment on EKVX NSCLC, 45.5%; with SN12C renal, 45.2%; in the experiment with UO-31 renal it was 46.8%; with TK-10 renal, 80.7%. The growth in the experiment with ACHN renal was 42.9%; in the experiment with CAKI-1 renal it was 47.5%; with CCRF-CEM leukemia it was 14.1%; in the experiment on MOLT-4 leukemia, 26.5%.

In the case of `Clc1cc(Cl)c2nc(-c3ccc(-c4ccc(/C=N/NC5=NCCN5)cc4)s3)cn2c1`, the growth is 38% with HCT-15 colon; 100% with SNB-19 CNS; 87.2% in the experiment with U251 CNS; 76.5% in the experiment on PC-3 prostate; 88% with SK-MEL-5 melanoma; 98.8% in the experiment on UACC-62 melanoma. In addition, the growth with SK-MEL-28 melanoma was 99.7%; with SK-MEL-2 melanoma, 106%; in the experiment on EKVX NSCLC, 80.8%; in the experiment with SN12C renal, 92.5%; in the experiment with UO-31 renal, 72%; in the experiment on TK-10 renal, 110%. In addition, the growth with ACHN renal was 105%; in the experiment on CAKI-1 renal it was 91.9%; in the experiment on A498 renal it was 38%; in the experiment on MOLT-4 leukemia, 73%.

Regarding `O=S(=O)(CC(O)(c1ccccc1)c1ccccc1)CC(O)(c1ccccc1)c1ccccc1`, the growth with HCT-15 colon is 96.4%; in the experiment on SNB-19 CNS, 83.2%; in the experiment with U251 CNS it was 70.7%; in the experiment on PC-3 prostate, 80.4%; in the experiment on SK-MEL-5 melanoma it was 88.6%; in the experiment with UACC-62 melanoma, 93.7%. Also, the growth was 76% in the experiment on LOX IMVI melanoma; 86% in the experiment with SK-MEL-28 melanoma; 109% in the experiment on SK-MEL-2 melanoma; 73.8% with EKVX NSCLC; 90.1% with SN12C renal; 92.9% with UO-31 renal. In addition, the growth with TK-10 renal is 107%; with ACHN renal, 78.1%; in the experiment with CAKI-1 renal, 66.9%; in the experiment with A498 renal, 98.7%; in the experiment on MOLT-4 leukemia, 96.7%.

On to `N#Cc1c(-c2ccccc2)cc(-c2ccccc2)n(CC(=O)NO)c1=O`, for which the growth with HCT-15 colon is 16.8%; with SNB-19 CNS it was 77%; in the experiment on U251 CNS, 52.5%; in the experiment on PC-3 prostate, 34.9%; in the experiment on SK-MEL-5 melanoma, 14.6%; in the experiment on UACC-62 melanoma it was 64.5%. The growth in the experiment with LOX IMVI melanoma is -90.5% (active); in the experiment with SK-MEL-28 melanoma it was 75.7%; in the experiment on SK-MEL-2 melanoma, 34.5%; in the experiment with EKVX NSCLC it was 41.7%; with SN12C renal, 47.8%; in the experiment with UO-31 renal, 25.2%. Moreover, the growth is 73.1% in the experiment with TK-10 renal; 43.3% in the experiment with ACHN renal; 20.8% in the experiment on CAKI-1 renal; -19.2% (active) in the experiment on CCRF-CEM leukemia; -5.67% (active) with MOLT-4 leukemia.

For `NC(=S)N/N=C1\CCCC(C(F)(F)F)C1` (centres undefined), the growth was 90.5% with HCT-15 colon; 100% in the experiment with SNB-19 CNS; 107% in the experiment with U251 CNS; 69.6% in the experiment on PC-3 prostate; 116% with SK-MEL-5 melanoma; 100% with UACC-62 melanoma. Also, the growth was 78% with LOX IMVI melanoma; 111% in the experiment on SK-MEL-28 melanoma; 102% with SK-MEL-2 melanoma; 84.7% with EKVX NSCLC; 85.1% in the experiment with SN12C renal; 64.8% in the experiment on UO-31 renal. The growth with TK-10 renal was 112%; in the experiment with ACHN renal it was 91.8%; in the experiment with CAKI-1 renal, 87.5%; with A498 renal, 128%; in the experiment on MOLT-4 leukemia, 74.5%.

On to `Cc1ccc(-c2cc3nc(C(Cl)Cl)nc(-c4cccnc4)n3n2)cc1`, for which the growth in the experiment with HCT-15 colon is -23.4% (active); in the experiment on SNB-19 CNS it was 23.4%; in the experiment with PC-3 prostate, -4% (active); with SK-MEL-5 melanoma, 44.8%; in the experiment on UACC-62 melanoma it was 33.3%; in the experiment with SK-MEL-28 melanoma it was 53.2%. The growth in the experiment with SK-MEL-2 melanoma is 77.8%; in the experiment with EKVX NSCLC, -2.59% (active); in the experiment on SN12C renal it was 55.1%; with UO-31 renal, 35.9%; in the experiment on TK-10 renal, 6.78% (active); in the experiment with ACHN renal, 1.65% (active). Moreover, the growth with CAKI-1 renal is 2.71% (active); with A498 renal, 37.3%; in the experiment on MOLT-4 leukemia, 27.8%.

Turning to `O=C(c1ccccc1)C1OC1c1ccc([N+](=O)[O-])cc1` (centres undefined), the growth was 70.8% in the experiment with HCT-15 colon; 95.3% in the experiment on SNB-19 CNS; 64.8% in the experiment with U251 CNS; 63.2% in the experiment on PC-3 prostate; 52.7% in the experiment on SK-MEL-5 melanoma; 71.4% in the experiment on UACC-62 melanoma. Besides, the growth is 29% in the experiment with LOX IMVI melanoma; 97.4% in the experiment with SK-MEL-28 melanoma; 89.2% in the experiment with EKVX NSCLC; 76.7% with SN12C renal; 136% with UO-31 renal; 50% in the experiment on TK-10 renal. Besides, the growth in the experiment with ACHN renal was 75.3%; in the experiment with CAKI-1 renal it was 72.7%; in the experiment on A498 renal it was 110%; in the experiment on CCRF-CEM leukemia, 35.1%; in the experiment with MOLT-4 leukemia, 76.2%.

In the case of `COc1ccc2[nH]c(=O)c(/C=N/Nc3nc(-c4ccccc4)cs3)c(O)c2c1`, the growth is 20.5% in the experiment on HCT-15 colon; 75.4% in the experiment on SNB-19 CNS; 44.3% in the experiment on U251 CNS; 58.9% in the experiment with PC-3 prostate; 65.2% with SK-MEL-5 melanoma; 62.7% in the experiment with UACC-62 melanoma. For the same compound, the growth in the experiment on LOX IMVI melanoma was 60%; in the experiment with SK-MEL-28 melanoma, 76%; in the experiment with SK-MEL-2 melanoma, 83.1%; in the experiment on EKVX NSCLC, 53.8%; with SN12C renal it was 73.8%; with UO-31 renal, 42.5%. Further, the growth with TK-10 renal is 90.2%; in the experiment on ACHN renal, 48.6%; in the experiment on A498 renal it was 94.9%; with CCRF-CEM leukemia, 26.5%; with MOLT-4 leukemia it was 35.2%.
